These results are taken from PubChem BioAssay AID1578 (Sanford-Burnham Center for Chemical Genomics, 2009).

Where “and” joins values, the source holds several entries; their conditions need not be identical. Equal entries are not always repeated. About 3,000 (1%) of roughly 290,000 compounds were called active. The entries come from a sample that favours actives as a whole. Values without a mark were called inactive. Cut-off read from the data, not from the text of the source: active = inhibition mostly above about 36% (no sharp cut-off); inactive = mostly below about 34%.

A word on the inhibition: it is the change of the read-out against control, counted positive when it falls.

The nature of this assay: inhibition of NOD1-driven NF-kB reporter – cell-based, luminescence, uHTS, primary screen (AID 1578).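 Note: HEK-293T reporter cells stimulated with the NOD1 agonist gamma-tri-DAP.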 The note with it: NOD1-driven NF-kB luciferase reporter cells, at 4 µM, active compounds read high. On the technique in general: Reporter assays use an easily measured gene product as a stand-in for the process of interest.
Consider `O=C(O)CCCC(=O)Nc1ccc(Oc2ncnc3cc(Cl)ccc23)nc1`, for which the inhibition is -10.7%.

Regarding `O=C(c1cccnc1)N1CCc2ccccc2C1`, the inhibition is -0.9%.

Regarding `CC(=O)c1cccc(OCC(O)CNCC2CCCCC2)c1` (configuration not stated), the inhibition was -5.6%. Take `O=C1C(Cl)=C(NCCCO)C(=O)c2ccccc21`: the inhibition is -20.7%. To `O=S(=O)(NC1CC1)c1ccccc1` belongs -1%; to `C#CC(=O)N(c1cc(OC)ccc1OC)C(C(=O)NC1CCCC1)c1cccs1` (configuration not stated), -17.4%; to `O=C1CSc2ccc(C(=O)N3CCN(c4ccccn4)CC3)cc2N1`, 0.1%.

On to `COCC(C)N1CCC(n2nccc2NC(=O)CCCc2ccccc2)CC1` (configuration not stated), for which the inhibition was -1.8%. To `CCOC(=O)N1CCN(S(=O)(=O)c2cc(Br)cnc2N)CC1` belongs 10.4%; to `COc1ccc(NC(=O)CS(=O)(=O)c2ccc(F)cc2)cc1`, -5.8%; to `CN(/N=C/c1cc(Cl)ccc1O)C1=NS(=O)(=O)c2ccccc21`, 30.8% (active). To `N#C/C(=C(/O)CN1CCOCC1)c1nc(-c2ccccc2)cs1` belongs -15.4%. Turning to `Cc1oc(S(=O)(=O)N2CCOCC2)cc1C(=O)Nc1ccc(Cl)cc1`, the inhibition was 0.4%. In the case of `COc1cc(SC)ccc1C(=O)Nc1ncc(C)s1`, the inhibition was 82.7% (active).

Regarding `CCc1nn2c(N)c(/C=C3\C=Nc4ccccc43)c(=O)nc2s1`, the inhibition was -37.5% and 2.9%.

In the case of `CC1(C)C2C/C(=N\O)C(C)(/[N+]([O-])=C/c3cccc([N+](=O)[O-])c3)CC21` (configuration not stated), the inhibition was 62.4% (active). Under `Cc1ccc(C(=O)Nc2ccc(-c3csc(C)n3)cc2)cc1` stands -53.9%; under `Cc1ccccc1Cn1cc(C)c(=O)[nH]c1=O`, -20.8%; under `COC(=O)c1c(NC(=O)c2cccs2)sc2c1CCC(C)C2` (configuration not stated), -32.6%. Under `C/C(=N\NC(=O)c1nn(C)cc1Br)c1ccncc1` stands -3.7%; under `O=C(/C(=C/O)N=Nc1ccccc1)c1cccs1`, -9.4%. Under `O=C(c1ccc(Br)cc1)C1CCc2occc2C1=O` (configuration not stated) stands -29.8%.

For `C=CCN(Cc1cc(OC)ccc1OC)S(=O)(=O)N(C)C`, the inhibition was 3.4%. Under `CCn1c(CNc2ccc(Cl)cc2)nnc1SCC#N` stands -48.7%; under `CCOc1ncccc1C(=O)Nc1nnc(C)s1`, -28.7%; under `CC(C)CSC1=NSC2=NC(=O)/C(=C\c3cccs3)C(=N)N12`, 41.8%.

For `CC(C)N1CC(C(=O)Nc2ccc(Cl)c([N+](=O)[O-])c2)CC1=O` (configuration not stated), the inhibition was -8.3%. With `Cc1csc(NC(=O)c2cn3ccccc3n2)n1`, the inhibition is 53.2% (active).

With `COc1cc(OC)cc(C(=O)N2CCC3(CC2)NCCc2[nH]cnc23)c1`, the inhibition is -20.2%. Consider `O=C(Cc1cccs1)Nc1nc2c(ccc3ccccc32)s1`, for which the inhibition is 35.8% (active).

Take `O=C(NNC1=Nc2ccccc2SC1)c1ccc(F)cc1`: the inhibition is 18.7%.

Consider `CCC(=O)Nc1c2c(nn1-c1ccccc1)CSC2`, for which the inhibition is -26%.

`CC(C)(C)c1ccc(Cn2c(=O)cnc3ccccc32)cc1`: the inhibition was 48.9% (active).

Regarding `O=C(CN1CC(c2ccccc2)CC1=O)Nc1ccc2c(c1)OCO2` (configuration not stated), the inhibition was -14%. As for `CC(=O)CSc1nnc2c3ccccc3nc(C(C)(C)C)n12`, the inhibition was -19.2%. For the compound `Cc1c(C)c2ccc(O)c(CN3CCN(C)CC3)c2oc1=O`, the inhibition is 2%. Under `CC(=O)N(C(C)=O)c1ncnc2c1c(-c1ccc(Cl)cc1)nn2C(C)(C)C` stands 71.2% (active); under `Cc1cccc(N(Cc2ccccc2)C(=O)c2ccc(S(C)(=O)=O)cc2)c1`, 5.8%; under `C/C(=N\NC(=O)C1(C)CC1(Br)Br)c1ccc(NC(=O)c2ccc(C)o2)cc1` (configuration not stated), 13.4%. Under `Brc1ccc2ncnc(NCc3ccccc3)c2c1` stands 93.1% (active); under `COc1ccc(CCNC(=O)CCn2c(SCC#N)nc3ccccc3c2=O)cc1OC`, 10.3%; under `O=C(O)c1cc(-c2ccc(Cl)cc2)n(-c2ccccc2)n1`, -29.5%. Under `CC1CCN(CC(=O)n2c3c(c4ccccc42)CCCC3)CC1` stands 7.8%. For the compound `CCn1c(-c2ccccc2)c(C(=O)CC#N)c2ccccc21`, the inhibition is -39.5%. As for `CSc1ccc(/C=C2\CCn3c2nc2cc(C(=O)O)ccc2c3=O)cc1`, the inhibition was -1.6%. `Cc1cccc(NC(=S)NCCC(C)C)c1`: the inhibition was 69.1% (active). Under `Cc1ccc(NC(=O)N(Cc2nc3ccccc3c(=O)[nH]2)Cc2cccs2)cc1` stands -2.2%. With `CS(=O)(=O)c1ccc(S(=O)CC(=O)Oc2ccc(Cl)cc2)c([N+](=O)[O-])c1` (configuration not stated), the inhibition is 47.4% (active). Turning to `COc1cccc(NC(=O)Nc2nc(SC)ns2)c1`, the inhibition was -38%. For the compound `Cc1ccc(NC(=O)CCCc2nc3ccccc3s2)c(O)c1`, the inhibition was -33.8%. For `Cc1ccc2c(c1)C(=O)c1c(C(=O)O)cccc1-2`, the inhibition is -14.6%. In the case of `Cc1ccc(O)c(C(CC(=O)NCc2ccco2)c2ccccc2)c1` (configuration not stated), the inhibition is -21.1%.

As to `COc1ccc(S(=O)(=O)NCc2ccc(C(=O)O)cc2)cc1`, the inhibition was 40.7% (active). Turning to `O=C(O)c1ccc2c(=O)n3c(nc2c1)/C(=C/c1ccc(F)cc1)CC3`, the inhibition is 33.3% (active). Under `Cc1ccc2nc(-c3ccccn3)cc(C(=O)NCCc3ccc(F)cc3)c2c1` stands -8.3%; under `CC1CCCN(C(=O)CCNS(=O)(=O)c2ccc3c(c2)oc(=O)n3C)C1` (configuration not stated), -23.9%. `COc1ccc(C(=O)C[n+]2ccc(N)c(C)c2C)cc1`: the inhibition is 59.4% (active). Turning to `CNC(=O)c1c(NC(=O)c2cccc(N3C(=O)CCC3=O)c2)sc2c1CCC2`, the inhibition was 5.2%. To `CCCc1nn2c(N)c(/C=C3\C=Nc4ccccc43)c(=O)nc2s1` belongs -56% and -14.1%. `CCN(CC)S(=O)(=O)c1cccc(NC(=O)c2cncc(Br)c2)c1`: the inhibition was -54.6%. To `CCOC(=O)c1ccc(NC(=O)CSc2nc(N)c(NC(=O)c3ccc(Br)o3)c(=O)[nH]2)cc1` belongs -26.5%; to `OCCC1CN(Cc2cccc(-c3ccco3)c2)CCN1Cc1ccsc1` (configuration not stated), -17.2%. As to `Cc1cc(OCCCCn2ccnc2)cc(C)c1Cl`, the inhibition was -18.7%. To `OCCCCCNc1ncnc2ccccc12` belongs 45.8% (active); to `COc1ccc(C2(c3ccc(OC)cc3)NC(=O)N(CC(=O)N(C)C)C2=O)cc1`, -33.1%; to `Cc1ccccc1OCCCC(=O)Nc1nncs1`, 51.4% (active). On to `COCCCNC(c1ccccc1)c1ccncc1` (configuration not stated), for which the inhibition is -23.2%. As to `O=S(=O)(NCc1ccco1)c1ccc(Cl)nc1`, the inhibition was -15.7%. As for `O=C(CSc1cccc2cccnc12)OCC(=O)c1ccccc1`, the inhibition was -30.2%. In the case of `C/C(=N\NC(=O)COc1ccc(C(C)(C)C)cc1)c1ccc(-n2ccnc2)cc1`, the inhibition is -48%. To `N#Cc1cc([N+](=O)[O-])ccc1NC(=O)COC(=O)CC1CCCC1` belongs -12.2%; to `COC(=O)c1sc(NC(=S)NC(=O)c2cccc(Br)c2)nc1C`, 25.2%. To `COc1cc(SC)ccc1C(=O)Nc1nccs1` belongs -52.4%. Take `CC(=O)Nc1cc2c(ccc3ccccc32)oc1=O`: the inhibition was -21.7%. As for `CCc1ccc(-n2nnnc2SCC(=O)Nc2ccc(NC(C)=O)cc2)cc1`, the inhibition is -3.5%. Turning to `COc1ccc(NC(=O)c2ccccc2NC(=O)NC2CCCCC2)cc1`, the inhibition is -14.5%. Under `COC(=O)c1ccc2nc(-c3ccc4c(c3)OCO4)cn2c1` stands 68.3% (active). In the case of `CC(C)Cc1nnc(NC(=O)CCC(=O)NC2CCCC2)s1`, the inhibition was -20.3%.

Take `Cc1cc(-c2ccc(C(C)C)c(S(=O)(=O)N3CCN(c4ccccc4)CC3)c2)on1`: the inhibition was 0%. As for `CCNC(=S)N(Cc1cc2cc(C)c(C)cc2[nH]c1=O)C1CCCC1`, the inhibition was -35%. For `C=C(C)CN(CC)C(=O)c1ccc(OC2CCN(S(=O)(=O)N(C)C)CC2)cc1`, the inhibition was 59.3% (active). Under `O=C(Cc1ccc(Cl)cc1Cl)Nc1ccncc1` stands 42.8%. To `Cc1nn(-c2ccccc2)c2c1C(c1ccc(O)c(O)c1)N1C(=N2)C(Nc2ccccc2)=Nc2ccccc21` (configuration not stated) belongs -2.4%; to `CCOC(=O)c1c(C)oc2c1c(C=NCCC(=O)O)c(O)c1ccccc12`, -16.5%. To `Cc1ccc(NC(=O)CSc2nnc(/N=C/N(C)C)s2)cc1` belongs -37.6%. For the compound `COc1ccc(C(=O)N/N=C/c2ccc(OC)c(COc3ccc(F)cc3F)c2)cc1`, the inhibition is 38.8%. Under `COc1ccc(-c2csc(NC(=O)CN3C(=O)CCC3=O)n2)cc1` stands -30.6%. In the case of `Cc1cc(C)c2c(N)c(C(=O)c3ccc(Cl)cc3Cl)sc2n1`, the inhibition was 81.7% (active).

For `Nc1nonc1-n1nnc(C(=O)N/N=C/c2ccc(OCc3ccccc3)cc2)c1COc1ccc(F)cc1`, the inhibition is -0.6%. As to `CCCCN(CC)S(=O)(=O)c1c(C)[nH]c(=O)[nH]c1=O`, the inhibition is -34.4%.

Regarding `CCCC(=O)NC(C)c1nc2ccccc2n1CC` (configuration not stated), the inhibition is -18.7%. To `COc1ccc(C2(O)CCN(C(=O)NC3CCCCC3)CC2)cc1` belongs -14.2%. To `COc1ccc(-c2cc3nc(C)cc(C)n3n2)cc1` belongs -76.5%; to `COc1ccc(-n2c(C)c3c(OC)cccc(=O)c3c2C)cc1`, 16.3%; to `O=C(C1CCC(=O)N(C2CCCC2)C1)N1CCN(c2ccccc2Cl)CC1` (configuration not stated), -2.7%. In the case of `Cc1cccc(Nc2nc(NCC3CCCO3)nc(N)c2[N+](=O)[O-])c1` (configuration not stated), the inhibition is -27.5%. Under `CCOC(=O)Cc1c(C)nc2c(-c3ccccc3)c[nH]n2c1=O` stands -6.6%.
